MBNL1 CUG block: qHTS Assay for Inhibitors of MBNL1-poly(CUG) RNA binding; 0.036% of 280,000 active; TR-FRET MBNL1-His/biotin-(CUG)12 binding, 665/545 ratio; AID 2675, 2010; Potency, µM (titrated, usually from 57.5 µM), for the others: at the highest dose activity change, negative = inhibition, hits mostly inhibitors; active = well fitted inhibition curve with a large enough effect in the signal ratio, with a control signal flat, not every such curve was filed as active; inconclusive = small, poorly fitted or top-dose-only effect, or effect the other way, or a change in a side signal; inactive = no such curve, though single readings can be large or run the other way; the % refers to the signal ratio; note: potency is the fitted concentration of half-maximal effect; % is set by controls: 0 for no effect and ±100 for the full control effect
Target sequence (Q9NR56 whole entry, looked up): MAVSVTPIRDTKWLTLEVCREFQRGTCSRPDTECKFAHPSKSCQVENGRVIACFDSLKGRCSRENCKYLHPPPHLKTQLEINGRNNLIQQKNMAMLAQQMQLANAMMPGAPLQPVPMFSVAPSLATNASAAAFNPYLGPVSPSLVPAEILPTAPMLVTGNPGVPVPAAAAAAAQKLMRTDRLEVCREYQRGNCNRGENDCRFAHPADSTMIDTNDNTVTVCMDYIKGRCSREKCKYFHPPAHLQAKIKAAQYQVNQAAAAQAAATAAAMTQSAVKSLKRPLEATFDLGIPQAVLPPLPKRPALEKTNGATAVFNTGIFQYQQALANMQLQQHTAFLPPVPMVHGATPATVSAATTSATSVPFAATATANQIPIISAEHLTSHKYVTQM
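Compound titration spanned 92 nM–58 uM against the MBNL1-His/biotin-(CUG)12 complex. After 60 min at room temperature with 5 nM streptavidin-XL665 and 0.055 ng/ul terbium anti-His, ratiometric 665/545 nm emission (Ex 340 nm) normalized to controls.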
KCNH2 3.1 inh: qHTS for Inhibitors of KCHN2 3.1: Mutant qHTS; Potassium voltage-gated channel subfamily H member 2, brain isoform KCNH2 3.1 (human); U2OS KCNH2 3.1, thallium flux FluxOr; active compounds read low; activity change, % (tested at about 1.8 µM); 0.95% of 340,000 active; AID 720553, 2013;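 active = maximum activity change below -70%; inconclusive = maximum activity change from -70% to -50%; inactive = maximum activity change above -50%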;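 note: thallium influx rate constant from kinetic fluorescence after stimulation buffer; % is set by controls: 0 for no effect and ±100 for the full control effect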
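Thallium flux via FluxOr fluorescence (Red40 quencher, 45 min loading) in U2OS cells virally expressing the KCNH2 3.1 isoform (1.77 x 10^8 /mL virus, overnight at 37 C). Rate constants from 2-min kinetic reads post-stimulation, normalised to positive and negative controls.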
hERG WT inh: qHTS for Inhibitors of KCHN2 3.1: Wildtype qHTS; 0.37% of 340,000 active; U2OS, BacMam KCNH2, thallium flux FluxOr; active compounds read low; activity change, % at 1.84 µM; Voltage-gated inwardly rectifying potassium channel KCNH2 (Homo sapiens), Q12809;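 active = maximum activity change below -70%; inconclusive = maximum activity change between -70% and -50%; inactive = maximum activity change above -50%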; note: % is set by controls: 0 for no effect and ±100 for the full control effect
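U2OS cells were transduced with wild-type KCNH2 virus (2.03 x 10^8 / mL) for 4 h at room temperature, then cultured overnight at 37 C. Thallium flux was read with FluxOr dye. Rate constants were normalized to DMSO controls.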
PLK1 PBD block: qHTS for Inhibitors of PLK1-PDB (polo-like kinase 1 - polo-box domain): Primary Screen; Plk1 PBD binding of FITC phosphopeptide, fluorescence polarization; Potency, µM, without a hit: max response, negative = inhibition, hits mostly inhibitors; 2.8% of 360,000 active; AID 720504, 2013; note: potency is the fitted concentration of half-maximal effect; series mostly up to about 57 µM; % is set by controls: 0 for no effect and ±100 for the full control effect; nearly all actives have a fitted effect of over 65% in size
VDR inhibitor: Inhibitors of the vitamin D receptor (VDR): qHTS; Vitamin D3 receptor (Homo sapiens), P11473; VDR-SRC2-3 peptide fluorescence polarization, 2 h; Potency, µM, for the others: max response, negative = inhibition, actives largely listed as inhibitors; 0.93% of 400,000 active; AID 504847, 2011; note: potency is the fitted concentration of half-maximal effect; % is set by controls: 0 for no effect and ±100 for the full control effect
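The screen uses fluorescence polarization to detect compounds that interfere with recruitment of the SRC2-3 coactivator peptide to VDR; plates are read after 2 h at room temperature.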
CBFb-RUNX1 inh: qHTS Assay for Compounds Blocking the Interaction Between CBF-beta and RUNX1 for the Treatment of Acute Myeloid Leukemia. Runt-related transcription factor 1 (Homo sapiens) + Core-binding factor subunit beta …. AlphaScreen CBFb-His/RUNX1-biotin binding, biochemical. Potency, µM (top dose mostly 59.8 µM), for the others: top-dose activity, negative = inhibition, most hits filed as inhibitors. 230,000 tested, under 10 active; note: % of control where 0% means no effect
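AlphaScreen binding: CBFb-His and RUNX1-biotin (30 nM each) preincubated 20 min, compound added for 15 min, then nickel and streptavidin beads for 90 min, all at room temperature. Disruption of the interaction by any mechanism counts as activity.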
* = called active by the depositor. Hits are enriched below; roughly 3.8% of the tested compounds scored in any of these assays. Unless noted, calls come from the whole dose curve; as a rule, active = well fitted curve in the direction sought with a large enough effect; inconclusive = small, poorly fitted or top-dose-only effect, or another doubt; inactive = no such curve, though single readings can be large; an effect the other way counts as inactive or inconclusive.

How did CCOC(=O)c1c(NC(=O)CSc2nnnn2-c2ccccc2OCC)sc2c1CC(C)(C)NC2(C)C do in these assays?
KCNH2 3.1 inh: -81*; hERG WT inh: -19; PLK1 PBD block: 3%; VDR inhibitor: -4%

Results for N#CN=C1SCCS1 ?
MBNL1 CUG block: 3%; KCNH2 3.1 inh: 1; hERG WT inh: 4; PLK1 PBD block: 3.4µM*; VDR inhibitor: -30%; CBFb-RUNX1 inh: 4%

What do the screens show for `CCNC(=S)Nc1ccc(OCC)cc1`?
KCNH2 3.1 inh: -15; hERG WT inh: 1; PLK1 PBD block: -16%; VDR inhibitor: -11%; CBFb-RUNX1 inh: -6%

How did CC(=O)C1=C(O)C(=O)N(c2ccc(S(N)(=O)=O)cc2)C1c1cccc([N+](=O)[O-])c1 (centres undefined) do in these assays?
KCNH2 3.1 inh: -2; hERG WT inh: -4; PLK1 PBD block: 27µM*; VDR inhibitor: -15%; CBFb-RUNX1 inh: 14%

How did CCOc1ccc(C2C(C(=O)Nc3ccc(C)cc3C)=C(C)Nc3c(C(=O)Nc4ccc(C)cc4)cnn32)cc1OC (centres undefined) do in these assays?
VDR inhibitor: 10%

Results for Clc1ccc(C2=Nn3c(Cn4nnc5ccccc54)nnc3SC2)cc1 ?
MBNL1 CUG block: -7%; KCNH2 3.1 inh: 11; hERG WT inh: 2; PLK1 PBD block: 8.4µM*; VDR inhibitor: 79µM*; CBFb-RUNX1 inh: 1%

How did O=S(=O)(Cc1ccccc1)N(O)c1ccccc1 do in these assays?
MBNL1 CUG block: -12%; KCNH2 3.1 inh: -6; hERG WT inh: 0; PLK1 PBD block: inconclusive; VDR inhibitor: 40µM*

How did S=C(c1ccccc1)N1CCN(c2ccccc2)CC1 do in these assays?
KCNH2 3.1 inh: -5; hERG WT inh: 0; PLK1 PBD block: 27µM*; VDR inhibitor: -12%

Results for CC(C)Cn1nc(NC(=O)C2CCCO2)c2cc3ccccc3nc21 (centres undefined) ?
MBNL1 CUG block: 24%; KCNH2 3.1 inh: 5; hERG WT inh: 3; PLK1 PBD block: 30µM*; VDR inhibitor: -12%; CBFb-RUNX1 inh: inconclusive

What do the screens show for `CC1CCN(C(=O)Cn2c(-c3cccs3)cc3cc(Cl)ccc32)CC1`?
VDR inhibitor: 14%

Results for CCOC(=O)C1CCCN(C(=S)Nc2ccc(Nc3ccccc3)cc2)C1 (centres undefined) ?
MBNL1 CUG block: -2%; KCNH2 3.1 inh: -7; hERG WT inh: -1; PLK1 PBD block: 21µM*; VDR inhibitor: -9%; CBFb-RUNX1 inh: 2%

Results for CC(C)c1ccc2occ(CC(=O)Nc3ccccc3Cl)c2c1 ?
VDR inhibitor: -1%

Results for CC(C)(C)c1ccc2c(c1)OC(C(=O)N/N=C\c1ccc(-c3cccc(C(=O)O)c3)o1)CO2 (centres undefined) ?
MBNL1 CUG block: -1%; KCNH2 3.1 inh: 11; hERG WT inh: -2; PLK1 PBD block: 19µM*; VDR inhibitor: inconclusive; CBFb-RUNX1 inh: -1%

Results for O=[N+]([O-])c1cccc(C(=Nc2ccccc2)NO)c1 ?
MBNL1 CUG block: inconclusive; KCNH2 3.1 inh: 1; hERG WT inh: 21; PLK1 PBD block: 0%; VDR inhibitor: -2%; CBFb-RUNX1 inh: -7%

Results for CCCCC(=O)c1ccc(O)cc1 ?
MBNL1 CUG block: 3%; KCNH2 3.1 inh: 7; hERG WT inh: -7; PLK1 PBD block: -3%; VDR inhibitor: -5%; CBFb-RUNX1 inh: 3%
